Experimental findings from PubChem BioAssay (EPA / NIEHS) are described below.

Inconclusive results are not listed. Calls of active or inactive are those of the source. Rule for the calls: active = hit-call score of the fitted dose curve at least 0.9, where 1 is the maximum; inconclusive = response in the unintended direction; inactive = score below 0.9.

As usually defined, the AC50 is the concentration giving half of the maximal activity seen.

For assay [1], the target named is rat CYP2D1, Cyp2d1 (gene 266684) (UniProt P10633). Nature of the assay: NVS_ADME_rCYP2D1: NovaScreen (NVS) CYP450-related Enzyme Activity (ADME) Assay for rat CYP2D1 (AID 2283122). As for the experimental part: NVS_ADME_rCYP2D1 is a biochemical, single-readout assay that uses extracted gene-proteins in a cell-free assay. Measurements were taken 0.75 hour after chemical dosing in a 96-well plate.NVS_ADME_rCYP2D1 is one of one assay component(s) measured or calculated from the NVS_ADME_rCYP2D1 assay. It is designed to make measurements of enzyme activity, a form of enzyme reporter, as detected with fluorescence intensity signals by Fluorescence technology.Data from the assay component NVS_ADME_rCYP2D1 was analyzed into 1 assay endpoint. This assay endpoint, NVS_ADME_rCYP2D1, was analyzed in the positive analysis fitting direction relative to Acetonitrile as the negative control and baseline of activity. Using a type of enzyme reporter, loss-of-signal activity can be used to understand changes in the enzymatic activity as they relate to the gene Cyp2d1. Furthermore, this assay endpoint can be referred to as a primary readout, because this assay has produced multiple assay endpoints where this one serves a enzymatic activity function. To generalize the intended target to other relatable targets, this assay endpoint is annotated to the cyp intended target family, where the subfamily is xenobiotic metabolism. […]
Chain of rat CYP2D1, Cyp2d1 (gene 266684) (P10633 whole entry, looked up): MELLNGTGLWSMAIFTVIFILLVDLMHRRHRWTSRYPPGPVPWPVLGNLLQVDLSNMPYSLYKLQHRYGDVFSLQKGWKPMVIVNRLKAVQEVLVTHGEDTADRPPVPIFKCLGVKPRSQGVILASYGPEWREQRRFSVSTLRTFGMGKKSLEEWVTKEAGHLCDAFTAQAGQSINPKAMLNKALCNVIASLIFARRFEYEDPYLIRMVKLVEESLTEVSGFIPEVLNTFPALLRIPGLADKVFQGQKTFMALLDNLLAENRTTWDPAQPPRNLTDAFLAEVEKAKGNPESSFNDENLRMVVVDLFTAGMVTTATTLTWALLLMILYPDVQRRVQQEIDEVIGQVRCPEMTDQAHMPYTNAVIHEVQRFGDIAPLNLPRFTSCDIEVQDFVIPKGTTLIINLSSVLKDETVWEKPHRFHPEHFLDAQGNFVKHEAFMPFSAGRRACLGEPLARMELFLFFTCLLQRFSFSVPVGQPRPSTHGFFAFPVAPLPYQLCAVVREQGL

A further assay has as its system rat CYP3A1, gene 25642. Nature of the assay: NVS_ADME_rCYP3A1: NovaScreen (NVS) CYP450-related Enzyme Activity (ADME) Assay for rat CYP3A1 (AID 2283126). The method, boiled down: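 Cell-free recombinant CYP assay with fluorescent substrate, read 0.5 h after dosing. Screened at 10 uM in duplicate, hits at up to 20 uM in concentration-response; loss of signal versus acetonitrile baseline.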

Assay [2] addresses human AKT serine/threonine Kinase 1 (AKT1), AKT1 (gene 207) (UniProt P31749). Nature of the assay: NVS_ENZ_hAKT1: NovaScreen (NVS) Enzymatic Assay for human AKT serine/threonine Kinase 1 (AKT1) (AID 2283138). The method, boiled down: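 Signal loss relative to DMSO, measured by fluorescence after electrophoretic separation of substrate and product, indicates inhibition of recombinant enzyme. Readings at 1 h; screening at 25 uM, follow-up curves up to 50 uM.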

Assay [3] has as its target rat CYP3A2, Cyp3a2 (gene 266682) (UniProt P05183). Description: NVS_ADME_rCYP3A2: NovaScreen (NVS) CYP450-related Enzyme Activity (ADME) Assay for rat CYP3A2 (AID 2283128). The method, boiled down:
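Cell-free rat CYP3A2 enzyme assay with fluorescent substrate, read 0.5 h after dosing. Primary duplicate screen at 10 uM; actives run in concentration-response up to 20 uM, relative to acetonitrile baseline.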

Assay [4] concerns the target human Caspase 10 (CASP10), CASP10 (gene 843) (UniProt Q92851). Nature of the assay: NVS_ENZ_hCASP10: NovaScreen (NVS) Enzymatic Assay for human Caspase 10 (CASP10) (AID 2283133). A digest of the protocol:
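Recombinant human caspase-10 from E. coli, cell-free fluorogenic substrate assay read 1 h after dosing. Primary duplicate screen at 25 uM; hits (e.g. ≥30% inhibition) run singly in concentration-response up to 50 uM, normalised to DMSO.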

For assay [5], the target named is human Acid Phosphatase 1 (ACP1), ACP1 (gene 52) (UniProt P24666). Description: NVS_ENZ_hACP1: NovaScreen (NVS) Enzymatic Assay for human Acid Phosphatase 1 (ACP1) (AID 2283136). As for the experimental part: NVS_ENZ_hACP1 is a biochemical, single-readout assay that uses extracted gene-proteins from SF9 in a cell-free assay. Measurements were taken 1.5 hours after chemical dosing in a 384-well plate.NVS_ENZ_hACP1 is one of one assay component(s) measured or calculated from the NVS_ENZ_hACP1 assay. It is designed to make measurements of enzyme activity, a form of enzyme reporter, as detected with fluorescence intensity signals by Fluorescence and electrophoretic mobility shift technology.Data from the assay component NVS_ENZ_hACP1 was analyzed into 1 assay endpoint. This assay endpoint, NVS_ENZ_hACP1, was analyzed in the positive analysis fitting direction relative to DMSO as the negative control and baseline of activity. Using a type of enzyme reporter, loss-of-signal activity can be used to understand changes in the enzymatic activity as they relate to the gene ACP1. Furthermore, this assay endpoint can be referred to as a primary readout, because this assay has produced multiple assay endpoints where this one serves a enzymatic activity function. To generalize the intended target to other relatable targets, this assay endpoint is annotated to the phosphatase intended target family, where the subfamily is acid phosphatase. […]
Chain of human Acid Phosphatase 1 (ACP1), ACP1 (gene 52) (P24666 whole entry, looked up): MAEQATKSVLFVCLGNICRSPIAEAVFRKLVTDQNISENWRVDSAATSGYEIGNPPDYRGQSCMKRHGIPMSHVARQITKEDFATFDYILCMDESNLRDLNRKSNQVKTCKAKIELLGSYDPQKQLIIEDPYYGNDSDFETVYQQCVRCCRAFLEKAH

A further assay concerns the target Caspase-3 (Homo sapiens) (UniProt P42574). Nature of the assay: NVS_ENZ_hCASP3: NovaScreen (NVS) Enzymatic Assay for human Caspase 3 (CASP3) (AID 2283139). The method, boiled down:
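Recombinant human caspase-3 from E. coli with a fluorogenic substrate, read by fluorescence 1 h after dosing. Primary screen in duplicate at 25 uM. Actives (for example ≥30% inhibition) rerun as concentration-response up to 50 uM.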

Chain of human Caspase 10 (CASP10), CASP10 (gene 843) (Q92851 whole entry, looked up): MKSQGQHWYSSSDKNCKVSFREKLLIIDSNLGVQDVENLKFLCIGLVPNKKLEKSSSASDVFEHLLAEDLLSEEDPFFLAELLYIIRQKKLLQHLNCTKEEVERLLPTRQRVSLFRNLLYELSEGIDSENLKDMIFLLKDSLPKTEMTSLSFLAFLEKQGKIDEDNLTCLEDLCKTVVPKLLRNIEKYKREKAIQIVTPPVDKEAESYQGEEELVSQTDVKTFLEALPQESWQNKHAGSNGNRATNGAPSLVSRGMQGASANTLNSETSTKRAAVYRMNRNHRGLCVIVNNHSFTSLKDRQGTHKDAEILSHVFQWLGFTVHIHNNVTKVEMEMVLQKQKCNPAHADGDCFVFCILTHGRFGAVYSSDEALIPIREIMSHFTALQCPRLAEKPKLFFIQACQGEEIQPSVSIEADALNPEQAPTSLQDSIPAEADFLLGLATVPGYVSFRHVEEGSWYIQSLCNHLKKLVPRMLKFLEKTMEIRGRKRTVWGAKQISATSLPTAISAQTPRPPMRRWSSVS
Chain of human AKT serine/threonine Kinase 1 (AKT1), AKT1 (gene 207) (P31749 whole entry, looked up): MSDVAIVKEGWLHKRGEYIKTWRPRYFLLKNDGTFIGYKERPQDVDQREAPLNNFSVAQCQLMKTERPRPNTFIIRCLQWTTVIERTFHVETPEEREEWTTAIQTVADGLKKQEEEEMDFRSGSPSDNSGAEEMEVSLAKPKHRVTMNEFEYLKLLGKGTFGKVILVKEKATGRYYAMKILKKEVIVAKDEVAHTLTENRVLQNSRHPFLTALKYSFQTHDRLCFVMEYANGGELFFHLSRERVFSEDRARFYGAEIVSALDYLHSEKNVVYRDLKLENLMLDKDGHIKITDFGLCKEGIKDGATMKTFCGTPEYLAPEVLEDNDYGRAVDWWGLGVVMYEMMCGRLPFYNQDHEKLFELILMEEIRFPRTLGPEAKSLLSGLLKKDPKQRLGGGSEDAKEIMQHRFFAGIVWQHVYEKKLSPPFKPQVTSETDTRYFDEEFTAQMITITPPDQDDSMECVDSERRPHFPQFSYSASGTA
Chain of Caspase-3 (Homo sapiens) (P42574 whole entry, looked up): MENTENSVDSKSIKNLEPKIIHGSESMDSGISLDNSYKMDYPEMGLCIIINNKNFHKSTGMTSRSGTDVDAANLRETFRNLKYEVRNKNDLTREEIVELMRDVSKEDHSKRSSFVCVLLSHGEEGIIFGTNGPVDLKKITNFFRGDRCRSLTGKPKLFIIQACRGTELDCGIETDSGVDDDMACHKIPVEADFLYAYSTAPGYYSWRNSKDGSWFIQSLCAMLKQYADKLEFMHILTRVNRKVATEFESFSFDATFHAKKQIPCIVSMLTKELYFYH
Chain of rat CYP3A2, Cyp3a2 (gene 266682) (P05183 whole entry, looked up): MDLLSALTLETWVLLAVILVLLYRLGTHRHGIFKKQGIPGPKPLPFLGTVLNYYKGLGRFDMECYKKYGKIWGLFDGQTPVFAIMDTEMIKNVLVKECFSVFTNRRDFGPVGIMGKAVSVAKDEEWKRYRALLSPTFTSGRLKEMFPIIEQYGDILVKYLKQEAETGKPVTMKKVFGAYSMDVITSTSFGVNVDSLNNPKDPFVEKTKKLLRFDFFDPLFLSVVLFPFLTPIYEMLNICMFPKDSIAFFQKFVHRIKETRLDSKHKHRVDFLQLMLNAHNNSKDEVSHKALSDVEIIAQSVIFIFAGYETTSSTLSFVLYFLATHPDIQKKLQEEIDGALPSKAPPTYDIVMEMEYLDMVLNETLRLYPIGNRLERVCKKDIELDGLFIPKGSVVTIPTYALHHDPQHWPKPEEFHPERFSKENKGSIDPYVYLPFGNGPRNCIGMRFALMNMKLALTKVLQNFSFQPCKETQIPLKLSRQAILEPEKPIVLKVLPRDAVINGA

On to `CCNc1nc(NC(C)C)nc(SC)n1`, for which the compound was classed as inactive in assay [1] and in assay [2]. For the same compound, in the assay with rat CYP3A1, gene 25642, the AC50 is 6.58 µM (active).
Take `CCC(C)(CC)c1cc(NC(=O)c2c(OC)cccc2OC)on1`: in assay [3], the AC50 is 0.981 µM (active).
In the case of `O=C(O)C(F)(F)C(F)(F)C(F)(F)C(F)(F)C(F)(F)C(F)(F)C(F)(F)C(F)(F)C(F)(F)F`, in assay [4], the outcome was inactive.
Consider `Clc1ccc(C(Cl)(Cl)Cl)cc1`, for which the compound was classed as inactive in assay [4].
Take `O=C(O)C(F)(F)C(F)(F)C(F)(F)C(F)(F)C(F)(F)C(F)(F)C(F)(F)C(F)(F)F`: the call in assay [5] was inactive.
For the compound `CC1=C2C[C@H]3[C@@H](CC=C4C[C@@H](O)CC[C@@]43C)[C@@H]2CC[C@]12O[C@@H]1C[C@H](C)CN[C@H]1[C@H]2C`, the outcome in assay [5] was inactive.
For `Cc1ccccc1CO[C@@H]1C[C@@]2(C(C)C)CC[C@]1(C)O2`, the result in assay [2] was inactive.
In the case of `CC(C)(c1ccccc1)c1ccc(O)cc1`, the result with Caspase-3 (Homo sapiens) was inactive.
